Source: ChEMBL document CHEMBL3988442, “University of Dundee, Small-Polar-MMV Screening Library” (2021)
For some of these results: Potency and affinity values are given separately.

Key:
Design in all cases: scale not given: direction of the effect not stated beside the values
[1] = molecular target: Protein translocase subunit SecA (Escherichia coli (strain K12)) (UniProt P10408); experiment: Assay to Identify E. coli SecA ATPase Inhibitors; assay type: functional; conditions: 30 µM
[2] = molecular target: T1, Ubiquitin-activating enzyme e1, putative (Leishmania donovani (strain BPK282A1)) (UniProt E9BSI1); experiment: Leishmania donovani Ubiquitin Activating Enzyme (LdE1); assay type: functional; conditions: 30 µM
T1 sequence (whole entry): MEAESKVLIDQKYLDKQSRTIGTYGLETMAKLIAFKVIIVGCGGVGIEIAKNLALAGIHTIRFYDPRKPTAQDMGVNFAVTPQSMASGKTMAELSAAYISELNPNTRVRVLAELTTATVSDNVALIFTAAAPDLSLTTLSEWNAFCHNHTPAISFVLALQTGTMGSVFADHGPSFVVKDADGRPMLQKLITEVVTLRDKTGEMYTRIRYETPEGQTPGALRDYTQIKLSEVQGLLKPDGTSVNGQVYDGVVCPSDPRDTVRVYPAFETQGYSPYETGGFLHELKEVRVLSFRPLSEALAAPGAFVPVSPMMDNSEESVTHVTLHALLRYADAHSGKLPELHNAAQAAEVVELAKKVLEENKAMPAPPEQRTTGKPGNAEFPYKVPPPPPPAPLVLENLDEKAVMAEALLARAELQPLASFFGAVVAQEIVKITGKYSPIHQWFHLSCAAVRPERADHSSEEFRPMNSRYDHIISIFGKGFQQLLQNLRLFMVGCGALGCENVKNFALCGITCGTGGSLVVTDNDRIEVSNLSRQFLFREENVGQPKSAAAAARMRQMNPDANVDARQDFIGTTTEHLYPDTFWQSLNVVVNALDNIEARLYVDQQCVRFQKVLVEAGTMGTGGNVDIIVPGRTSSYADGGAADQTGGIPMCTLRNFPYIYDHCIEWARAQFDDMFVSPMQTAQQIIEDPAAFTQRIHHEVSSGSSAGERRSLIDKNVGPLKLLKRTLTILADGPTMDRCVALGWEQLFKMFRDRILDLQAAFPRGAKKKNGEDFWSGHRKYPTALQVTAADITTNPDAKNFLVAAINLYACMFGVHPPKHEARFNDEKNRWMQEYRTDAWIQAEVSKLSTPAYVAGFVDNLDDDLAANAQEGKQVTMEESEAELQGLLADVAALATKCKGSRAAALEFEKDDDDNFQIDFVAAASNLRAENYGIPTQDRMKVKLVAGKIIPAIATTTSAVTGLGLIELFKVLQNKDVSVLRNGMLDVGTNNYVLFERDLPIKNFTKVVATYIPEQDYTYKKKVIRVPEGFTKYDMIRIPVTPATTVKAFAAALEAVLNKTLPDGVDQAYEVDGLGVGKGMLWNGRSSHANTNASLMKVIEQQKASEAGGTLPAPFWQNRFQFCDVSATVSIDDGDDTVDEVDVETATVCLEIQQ

[3] = molecular target: AMP-activated protein kinase, AMPK (Homo sapiens) (UniProt P54646+O43741+P54619+Q9UGJ0+Q9Y478+Q13131+Q9UGI9); experiment: AMP-dependent Kinase enzyme assay. An in vitro enzyme assay that detects ADP turnover that is directly proportional to AMPK activity. This uses naive AMPK that is activated during the assay with MK-8722; assay type: functional; conditions: 30 µM
[4] = molecular target: Sialic acid-binding Ig-like lectin 9 (Homo sapiens) (UniProt Q9Y336); experiment: Hs-Siglec9 ALPHAscreen SOP 20170721; conditions: 10 µM
Sequence of Sialic acid-binding Ig-like lectin 9 (Homo sapiens) (Q9Y336 whole entry): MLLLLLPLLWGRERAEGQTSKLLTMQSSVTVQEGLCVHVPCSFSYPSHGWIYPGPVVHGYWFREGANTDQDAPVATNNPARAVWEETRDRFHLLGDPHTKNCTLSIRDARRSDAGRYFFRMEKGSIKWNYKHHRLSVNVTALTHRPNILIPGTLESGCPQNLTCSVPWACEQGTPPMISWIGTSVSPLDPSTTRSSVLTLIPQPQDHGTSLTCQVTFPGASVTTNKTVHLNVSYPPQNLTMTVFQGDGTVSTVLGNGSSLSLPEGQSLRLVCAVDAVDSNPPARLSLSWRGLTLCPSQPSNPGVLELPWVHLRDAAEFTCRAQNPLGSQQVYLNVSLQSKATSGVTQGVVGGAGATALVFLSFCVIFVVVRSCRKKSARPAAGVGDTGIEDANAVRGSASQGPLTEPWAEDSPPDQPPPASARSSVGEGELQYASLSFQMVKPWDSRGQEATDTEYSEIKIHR

[5] = tested on: Trypanosoma cruzi; experiment: Trypanosoma cruzi phosphomannomutase and mannose-1-phosphate guanylyltransferase assay; assay type: functional; conditions: 10 µM
[6] = molecular target: T2, Arginase-2, mitochondrial (Homo sapiens) (UniProt P78540); experiment: in vitro enzyme assay to detect the production of urea directly proportional to the activity of Arginase II; assay type: functional; conditions: 33.3 µM; further: in the data most compounds retested in dose-response had high values
T2 sequence (whole entry): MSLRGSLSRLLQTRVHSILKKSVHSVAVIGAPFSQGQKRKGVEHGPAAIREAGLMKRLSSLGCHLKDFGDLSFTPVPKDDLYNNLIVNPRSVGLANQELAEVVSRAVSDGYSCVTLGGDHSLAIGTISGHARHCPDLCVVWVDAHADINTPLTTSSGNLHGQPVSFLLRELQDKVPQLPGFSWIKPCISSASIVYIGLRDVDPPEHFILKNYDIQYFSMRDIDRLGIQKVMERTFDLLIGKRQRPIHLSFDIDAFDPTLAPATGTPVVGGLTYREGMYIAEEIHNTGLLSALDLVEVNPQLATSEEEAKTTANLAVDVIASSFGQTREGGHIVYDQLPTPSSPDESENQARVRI

[7] = molecular target: T3, Proteasome subunit beta (Trypanosoma cruzi) (UniProt O96673); experiment: Trypanosoma cruzi proteasome chymotrypsin-like activity (TcProtChymo) assay.; further: in the data most compounds retested in dose-response had high values; assay type: functional; conditions: 9.37 µM
T3 sequence (whole entry): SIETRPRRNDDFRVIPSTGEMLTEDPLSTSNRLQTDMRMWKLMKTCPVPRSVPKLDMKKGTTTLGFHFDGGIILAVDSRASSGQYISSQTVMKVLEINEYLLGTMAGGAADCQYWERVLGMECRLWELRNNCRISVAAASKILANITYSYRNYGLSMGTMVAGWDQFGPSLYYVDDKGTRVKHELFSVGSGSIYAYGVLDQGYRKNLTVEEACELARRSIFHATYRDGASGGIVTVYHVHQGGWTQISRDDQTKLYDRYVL

[8] = species on record: Homo sapiens; experiment: To identify inhibition of the IFN signalling (Jak-Stat) pathway via expression of an eGFP reporter gene under the control of an IFN-stimulated response element (ISRE) containing MxA promoter.; assay type: functional; conditions: 30 µM
[9] = molecular target: T4, Tyrosyl-tRNA synthetase, putative (Trypanosoma cruzi (strain CL Brener)) (UniProt Q4DSP6); experiment: Trypanosoma cruzi tyrosyl tRNA synthetase (TcYRS) _High Tyrosine SOP; assay type: functional; conditions: 30 µM; further: in the data most compounds retested in dose-response had high values
T4 sequence (whole entry): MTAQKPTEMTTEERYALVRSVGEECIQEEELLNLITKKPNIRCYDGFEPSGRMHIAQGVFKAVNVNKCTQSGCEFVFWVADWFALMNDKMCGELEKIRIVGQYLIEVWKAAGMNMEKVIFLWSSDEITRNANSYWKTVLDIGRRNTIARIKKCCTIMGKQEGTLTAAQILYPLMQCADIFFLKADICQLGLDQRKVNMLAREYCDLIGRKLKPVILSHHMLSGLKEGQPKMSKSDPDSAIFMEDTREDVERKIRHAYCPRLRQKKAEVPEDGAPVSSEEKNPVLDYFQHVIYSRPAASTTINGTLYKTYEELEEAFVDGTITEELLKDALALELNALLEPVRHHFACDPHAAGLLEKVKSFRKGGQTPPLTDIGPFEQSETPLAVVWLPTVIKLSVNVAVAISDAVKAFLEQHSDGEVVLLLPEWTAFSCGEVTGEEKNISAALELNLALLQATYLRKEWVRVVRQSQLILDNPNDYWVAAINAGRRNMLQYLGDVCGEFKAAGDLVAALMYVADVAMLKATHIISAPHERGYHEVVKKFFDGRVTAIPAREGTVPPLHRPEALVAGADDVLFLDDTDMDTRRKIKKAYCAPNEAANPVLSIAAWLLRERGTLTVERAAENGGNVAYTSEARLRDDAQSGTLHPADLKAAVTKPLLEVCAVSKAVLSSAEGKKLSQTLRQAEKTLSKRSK

[10] = molecular target: T4, Tyrosyl-tRNA synthetase, putative (Trypanosoma cruzi (strain CL Brener)); experiment: Trypanosoma cruzi tyrosyl tRNA synthetase (TcYRS) SOP; assay type: functional; conditions: 30 µM
[11] = molecular target: Chromo domain-containing protein 1 (Saccharomyces cerevisiae (strain ATCC 204508 / S288c) (Baker's yeast)) (UniProt P32657); experiment: ScCHD-1 Enzyme Inhibition Assay; assay type: functional; conditions: 30 µM; further: in the data most compounds retested in dose-response had high values
Sequence of Chromo domain-containing protein 1 (Saccharomyces cerevisiae (strain ATCC 204508 / S288c) (Baker's yeast)) (P32657 whole entry, the tested form may be a part): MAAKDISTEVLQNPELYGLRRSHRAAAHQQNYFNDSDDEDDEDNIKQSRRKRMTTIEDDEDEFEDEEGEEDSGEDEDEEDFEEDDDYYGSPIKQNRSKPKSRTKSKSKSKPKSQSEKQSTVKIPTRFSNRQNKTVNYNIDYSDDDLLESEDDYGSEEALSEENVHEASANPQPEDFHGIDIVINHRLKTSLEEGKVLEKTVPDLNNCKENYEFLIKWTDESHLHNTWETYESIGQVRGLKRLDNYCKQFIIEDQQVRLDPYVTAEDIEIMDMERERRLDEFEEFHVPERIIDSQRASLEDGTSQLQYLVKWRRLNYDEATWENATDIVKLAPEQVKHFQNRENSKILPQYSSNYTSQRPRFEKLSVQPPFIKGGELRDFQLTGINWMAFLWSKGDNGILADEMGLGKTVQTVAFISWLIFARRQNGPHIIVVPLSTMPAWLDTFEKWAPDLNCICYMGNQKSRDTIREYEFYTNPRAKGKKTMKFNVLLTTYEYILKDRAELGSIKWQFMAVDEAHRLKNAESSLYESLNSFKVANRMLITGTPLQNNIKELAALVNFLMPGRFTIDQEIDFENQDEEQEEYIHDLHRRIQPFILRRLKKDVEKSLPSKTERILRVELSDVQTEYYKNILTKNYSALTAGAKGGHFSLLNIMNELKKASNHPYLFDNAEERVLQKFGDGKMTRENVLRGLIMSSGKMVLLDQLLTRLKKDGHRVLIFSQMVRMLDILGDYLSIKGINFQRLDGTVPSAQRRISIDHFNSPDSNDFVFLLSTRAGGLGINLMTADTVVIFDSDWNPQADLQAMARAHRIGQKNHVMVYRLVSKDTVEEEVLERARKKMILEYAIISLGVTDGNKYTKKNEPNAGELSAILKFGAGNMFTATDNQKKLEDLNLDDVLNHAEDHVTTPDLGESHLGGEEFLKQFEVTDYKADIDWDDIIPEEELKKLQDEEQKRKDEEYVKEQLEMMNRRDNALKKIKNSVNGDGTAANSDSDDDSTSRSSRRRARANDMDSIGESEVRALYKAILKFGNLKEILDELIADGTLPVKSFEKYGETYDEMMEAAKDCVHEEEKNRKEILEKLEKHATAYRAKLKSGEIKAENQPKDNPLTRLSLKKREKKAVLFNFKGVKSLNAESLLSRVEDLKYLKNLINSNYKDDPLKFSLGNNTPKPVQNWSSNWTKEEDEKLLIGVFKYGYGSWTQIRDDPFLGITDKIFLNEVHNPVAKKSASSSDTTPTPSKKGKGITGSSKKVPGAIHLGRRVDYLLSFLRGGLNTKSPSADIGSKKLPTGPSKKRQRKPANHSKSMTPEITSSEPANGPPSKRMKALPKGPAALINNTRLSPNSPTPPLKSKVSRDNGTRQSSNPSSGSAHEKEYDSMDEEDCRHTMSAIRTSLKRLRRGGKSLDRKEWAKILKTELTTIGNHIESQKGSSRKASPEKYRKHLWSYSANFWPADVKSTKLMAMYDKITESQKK

Sequence of Protein translocase subunit SecA (Escherichia coli (strain K12)) (P10408 whole entry): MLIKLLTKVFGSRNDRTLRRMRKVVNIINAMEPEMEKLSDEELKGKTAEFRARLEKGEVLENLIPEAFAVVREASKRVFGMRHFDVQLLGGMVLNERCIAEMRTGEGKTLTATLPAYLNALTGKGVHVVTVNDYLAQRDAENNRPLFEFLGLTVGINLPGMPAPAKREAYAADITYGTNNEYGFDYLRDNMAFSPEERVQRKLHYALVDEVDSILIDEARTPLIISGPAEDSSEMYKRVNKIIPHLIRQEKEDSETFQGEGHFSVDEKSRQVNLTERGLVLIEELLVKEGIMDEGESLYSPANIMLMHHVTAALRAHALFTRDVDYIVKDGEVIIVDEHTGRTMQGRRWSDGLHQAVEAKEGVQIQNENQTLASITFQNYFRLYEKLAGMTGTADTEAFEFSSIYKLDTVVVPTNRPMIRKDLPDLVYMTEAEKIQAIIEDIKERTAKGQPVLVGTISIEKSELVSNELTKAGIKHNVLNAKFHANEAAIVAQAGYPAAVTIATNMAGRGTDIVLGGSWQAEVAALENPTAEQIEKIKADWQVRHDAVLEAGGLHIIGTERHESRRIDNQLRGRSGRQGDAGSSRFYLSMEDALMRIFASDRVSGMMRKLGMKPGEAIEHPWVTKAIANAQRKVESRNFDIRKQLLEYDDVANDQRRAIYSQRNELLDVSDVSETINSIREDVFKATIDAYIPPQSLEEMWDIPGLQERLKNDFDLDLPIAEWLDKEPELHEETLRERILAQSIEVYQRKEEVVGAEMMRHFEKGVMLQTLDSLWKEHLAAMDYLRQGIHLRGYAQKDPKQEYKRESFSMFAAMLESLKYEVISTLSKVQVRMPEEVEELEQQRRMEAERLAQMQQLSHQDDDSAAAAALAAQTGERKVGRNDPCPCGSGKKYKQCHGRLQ

Row | SMILES | Percent Effect [1] [%] | Percent Effect [2] [%] | Percent Effect [3] [%] | Percent Effect [4] [%] | Percent Effect [5] [%] | Percent Effect [6] [%] | Percent Effect [7] [%] | Percent Effect [8] [%] | Percent Effect [9] [%] | Percent Effect [10] [%] | Percent Effect [11] [%]
1 | O=C(O)C1(Cc2ccccc2Cl)CCN(c2ncccc2F)CC1 | -0.132 | 5.41 | -2.78 | 5.67 | 1.54 | 1.91 | 19.5 | 7.74 | 6.88 | 2.44 | -3.4
2 | CCCc1nc(N2CCN(CC)CC2)c2c(n1)c(C)nn2CC | -0.47 | 7.79 | 2.46 | 26.2 | 5.01 | -6.9 | 10.5 | 10.3 | 7.53 | 16.1 | -5.13
3 | O=C(CC1CC1)N1CC[C@H]2[C@@H]1CCC(=O)N2c1cccnc1 | 3.01 | 10.8 | 7.09 | -6.56 | -4.79 | 4.14 | 22.9 | 2.55 | 1.08 | 12.8 | -1.6
4 | COCC(NC(=O)c1cc[nH]n1)c1cccc(C(F)(F)F)c1 (stereo not given) | -5.2 | 16.4 | -2.13 | 16 | 3.92 | 0.455 | 6.03 | 15.4 | 4.3 | 7.5 | -5.07
5 | c1cnc(N2CCC3(COCc4cnc(-c5cccnc5)nc43)C2)nc1 (stereo not given) | -3.71 | -2.7 | 12.2 | -3.8 | -1.86 | -5.41 | 1.11 | 3.84 | -1.08 | -10.3 | -4.41
6 | COc1ccc(C(=O)NCCc2nnc3ccccn23)c(OC)c1 | -6.68 | 5.2 | 5.94 | -6.61 | -7.93 | -3.16 | 13.5 | 13 | 0 | 2.35 | -16.9
7 | O=C([C@@H]1CC[C@@H]2[C@@H](CCN2Cc2ccoc2)O1)N1CCCC1 | -5.35 | 13.5 | -5.44 | 27.1 | 0.684 | 4.71 | 17.9 | -10.1 | 7.53 | 13.6 | -3.6
8 | Cc1n[nH]cc1CNc1ccc2c(c1)N(C(=O)OC(C)(C)C)CCC2 | -6.86 | 7.79 | -1.81 | 5.14 | 1.08 | -8.28 | 7.65 | 4.68 | 4.3 | 8.64 | 0.972
9 | CC(NC(=O)CCC(=O)c1cccs1)c1nnc2n1CCCCC2 (stereo not given) | -1.87 | -2.7 | -8.57 | -0.426 | -3.06 | 5.73 | -5.39 | 10 | 3.96 | 13.4 | 2.68
10 | CN(C)S(=O)(=O)N1CCN(c2nccc(C(F)(F)F)n2)CC1 | -2.09 | 5.48 | 8.09 | 4.91 | 7.64 | 0.909 | 10.5 | 9.93 | 5.38 | 12.5 | -3.75
11 | O=C(NCC1CC1)Nc1cnc2cc(Cl)ccc2c1O | -4.33 | 12.2 | 4.52 | -10.8 | -2.57 | -1.62 | 8.89 | 8.61 | -1.07 | -1.3 | -6.64
12 | O=S(=O)(c1ccccc1)N1CCCN(CCCn2ccnc2)CC1 | -1.12 | 0 | -5.54 | 24.8 | 5.38 | -0.248 | 3.35 | -7.92 | 2.15 | 3.7 | -12.2
13 | Cc1nc(COc2cccc(C#N)c2)no1 | -1.52 | 21.1 | -5.19 | 8.22 | 5.13 | -0.36 | 8.21 | -0.09 | 10.3 | 25.9 | -8.11
14 | CS(=O)(=O)c1ccc(CNC(=O)N2CCC(c3ccccc3)CC2)cc1 | -1.75 | 7.59 | 0.598 | -2.13 | -5.76 | 3.42 | 5 | 8.31 | -3.45 | 1.27 | -6.29
15 | CC(C)=CCN1CCOC(Cn2nc(C)cc2C)C1 (stereo not given) | 2.83 | 18.4 | 3.22 | -4.58 | -8.27 | -1.92 | 16.7 | 8.7 | 3.43 | 17.1 | -11.3
16 | CC(=O)Nc1nc(C(=O)N2CCCC2Cn2cc(C)cn2)cs1 (stereo not given) | -5.22 | 10.4 | 1.53 | 17.1 | -6.76 | 1.47 | 14.5 | 26.6 | 2.86 | 9.41 | -19.2
17 | COCc1cc(NCCc2ccc(F)cc2)n2nccc2n1 | -5.32 | 0 | 14.1 | -6.47 | -0.196 | -2.27 | -0.887 | -6.7 | 1.07 | 5 | -5.83
18 | Cc1cc(C(=O)N2CCCC(n3ccnc3C)C2)c(C)s1 (stereo not given) | -3.98 | -5.26 | 5.18 | -0.508 | 6.52 | 0 | 1.44 | 13.2 | 1.06 | 2.6 | -2.55
19 | Cc1nc[nH]c1CN1C[C@@H]2CC[C@H](C1)N(C(=O)CCNS(C)(=O)=O)C2 | -4.5 | -1.39 | -15.6 | 26.7 | 4.57 | 17.7 | 3.33 | -7.69 | 5.26 | 7.69 | -4.5
20 | Cc1cccc(C(=O)N2CCN(S(C)(=O)=O)[C@@H](C)C2)c1C | -5.53 | -2.74 | 15.2 | -4.05 | -1.57 | -2.27 | 0.71 | 9.6 | 0 | 0 | 0.913
